Here are results for eight molecules from PubChem BioAssay (NCI).

The panel holds about 83,000 compounds, 20% with a hit somewhere; the sample as a whole holds those more often.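 Negative percent growth values reflect cell death: -40 means 40% of the cells present at the start died, and -100 means all died.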 Unmarked numbers belong to inactive results. Active and inactive are the calls of the source. The calls were made as follows: active = growth percent below 10; inactive = the rest.

Common to all, as to experiment: NCI-60 one-dose screen, 48 h (100 = growth as untreated, 0 = no growth, -100 = all killed)
Common to all, as to conditions: 10 µM unless noted

Test [1] has as its system NCI-H226 lung.
Test [2] concerns NCI-H322M lung.
Test [3] has as its system HOP-62 NSCLC.
Test [4] concerns NCI-H460 lung.
Test [5] concerns HOP-92 NSCLC.
Test [6] relates to NCI-H522 lung.
Test [7] has as its system A549/ATCC NSCLC.
Test [8] concerns 786-0 renal.
Test [9] deals with COLO 205 colon.
Test [10] has as its system DU-145 prostate.
In test [11] the test system is K-562 leukemia.
Test [12] deals with MALME-3M melanoma.
In test [13] the test system is MDA-MB-231 breast.
For test [14], the system named is RXF 393 renal.
Test [15] concerns SF-268 CNS.
Test [16] has as its system SF-295 CNS.
The test system of test [17] is SF-539 CNS.
The subject of test [18] is UACC-257 melanoma.
Test [19] relates to M14 melanoma.

In the case of `CO[C@@]12C=C[C@@]34CCC(=O)N3c3ccccc3[C@@H](O1)C4C2`, the growth in [1] is 96.8%; in test [2], 99.8%; in test [3], 97.7%; in test [4] it was 104%; in [5], 93%; in test [6], 92.7%. For the same molecule, the growth in [7] is 98.4%; in test [8], 101%; in test [9], 105%; in test [10], 111%; in test [11], 97.5%; in test [12], 98%. Besides, the growth in test [13] was 100%; in test [14], 107%; in [15] it was 98.4%; in test [16], 109%; in test [17], 102%; in test [18], 101%. Moreover, the growth in test [19] is 99.5%.

Turning to `COc1cc(C2=NN(C=O)C(c3cccc(Nc4ccnc5cc(C(F)(F)F)ccc45)c3)C2)cc(OC)c1OC` (stereo unspecified), the growth in test [1] was 64.3%; in test [2], 66.2%; in [3], 70.1%; in test [4], 44%; in test [5], 29.1%; in test [6], 53.1%. The growth was 49% in [7]; 63.3% in [8]; 40% in test [10]; 37.8% in [11]; 86.3% in test [12]; 58.1% in test [13]. Further, the growth is 72.4% in test [14]; 46.6% in [15]; 65.2% in test [16]; 77% in test [17]; 81.2% in test [18]; 15.4% in test [19].

As to `C=C(C)[C@@H]1CC[C@]2(C(=O)O)CC[C@]3(C)[C@H](CC[C@@H]4[C@@]5(C)C[C@@H](CC#Cc6ccc(Cl)cc6)C(=O)C(C)(C)[C@@H]5CC[C@]43C)[C@@H]12`, the growth in test [1] was 40.2%; in [2], 55.6%; in [3], 54.7%; in [4], 34.8%; in test [5], 67.9%; in [6], 12.6%. Further, the growth in [7] was 31.3%; in [8], 60.5%; in [9] it was 53.8%; in test [10], 39.4%; in test [11] it was 28.8%; in test [12] it was 21.2%. Further, the growth was 6.05% (active) in test [13]; 62.4% in test [14]; 74.1% in test [15]; 41.3% in test [16]; 57% in [17]; 75.6% in test [18]. Moreover, the growth in test [19] was 1.24% (active).

On to `C#CCN1C(=O)c2ccccc2N(CC#C)C12CCN(Cc1cn(CC(=O)Nc3ccccc3C(N)=O)nn1)CC2`, for which the growth in test [1] was 83.2%; in [2], 85%; in [3], 104%; in test [4], 89.7%; in test [5], 107%; in test [6], 67.7%. Also, the growth in test [7] was 92.3%; in test [8] it was 81.1%; in test [9] it was 99.9%; in [10] it was 98.7%; in test [11], 92.4%; in test [12], 102%. Besides, the growth in test [13] was 89.9%; in test [14], 90.5%; in test [15] it was 91.7%; in [16] it was 85.5%; in test [17] it was 91.5%; in test [18] it was 103%. In addition, the growth in test [19] is 89.3%.

On to `CCOC(=O)c1c(C)nc2c(c1N)/C(=C/c1cccs1)C(=O)N2c1ccc(OC)cc1`, for which the growth in [1] was 40.5%; in [2] it was 70.6%; in test [3], 10.2%; in test [4], 34.1%; in [5] it was 22%; in [6] it was 29.8%. The growth in [7] was 34.5%; in [8], 5.33% (active); in test [9] it was 63.2%; in test [10], 44.5%; in [11], 59.1%; in [12], 26.9%. In addition, the growth in test [13] was 36.5%; in [14] it was -23.1% (active); in test [15] it was 47.6%; in test [16], 47.2%; in [17], 7.71% (active); in test [18] it was 36.1%. The growth in test [19] is 58.2%.

`NS(=O)(=O)c1ccc(-n2nc(-c3ccccc3)ccc2=O)cc1`: the growth in [1] was 100%; in test [2], 115%; in test [3], 102%; in [4] it was 104%; in test [5], 97.1%; in test [6], 89.9%. The growth in test [7] was 112%; in [8] it was 93.8%; in test [9] it was 125%; in test [10], 109%; in [11], 89.3%; in [12], 82.5%. The growth is 108% in test [13]; 125% in test [14]; 106% in test [15]; 260% in [16]; 95.3% in test [17]; 111% in [18]. Further, the growth in test [19] was 118%.

As for `COc1ccc(C(=S)c2cc(OC)c(OC)c(OC)c2)cc1OC(=O)CCl`, the growth in test [1] is 103%; in [2], 42.4%; in test [3] it was 30.9%; in [4], 7.23% (active); in test [5], 54.8%; in test [6], 12.9%. Moreover, the growth was 21.2% in [7]; 27.4% in [8]; 16.7% in test [9]; 9.36% (active) in test [10]; 10.2% in test [11]; 74.2% in [12]. Also, the growth was 32.9% in [13]; 44.7% in [14]; 39.3% in test [15]; 14.7% in test [16]; 9.83% (active) in [17]; 56.7% in test [18]. Moreover, the growth in test [19] was 12.6%.

For the molecule `S=C(Nc1ccc(Cl)cc1)c1ccccn1`, the growth in test [1] was 88.1%; in [2], 97.2%; in test [3], 78.3%; in [4], 101%; in test [5] it was 77.1%; in test [6], 73.7%. Further, the growth in [7] is 88.9%; in test [8], 93.2%; in test [9], 110%; in test [10] it was 105%; in test [11], 90%; in test [12] it was 85.2%. The growth was 93.1% in test [13]; 97.8% in test [14]; 96.5% in test [15]; 91.4% in [16]; 102% in test [17]; 91.1% in [18]. For the same molecule, in test [19], the growth is 103%.
